PubChem BioAssay (NCI)
This is part of a sample that, as a whole, favours compounds with a hit. Of some 83,000 tested, about 20% had one in any assay.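 Interpretation: 100, growth as untreated; towards 0, rising growth inhibition; 0, no net growth; 0 to -100, cell death. Compounds scoring below 10 were considered active.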 The source made the active and inactive calls.

How the values were obtained:
Test in all cases: NCI-60 one-dose screen, 48 h (100 = growth as untreated, 0 = no growth, -100 = all killed)
Conditions in all cases: 10 µM unless noted
NCI-H23 lung = test system: NCI-H23 lung
NCI-H226 lung = test system: NCI-H226 lung
NCI-H322M lung = test system: NCI-H322M lung
HOP-62 NSCLC = test system: HOP-62 NSCLC
NCI-H460 lung = test system: NCI-H460 lung
HOP-92 NSCLC = test system: HOP-92 NSCLC
NCI-H522 lung = test system: NCI-H522 lung
A549/ATCC NSCLC = test system: A549/ATCC NSCLC
786-0 renal = test system: 786-0 renal
COLO 205 colon = test system: COLO 205 colon

Measured: growth

O=C(NO)c1ccc(Cn2c(=O)n(-c3ccccc3F)c(=O)c3ccccc32)cc1
active: NCI-H23 lung -40.4% | HOP-62 NSCLC 8.43% | NCI-H522 lung -60.3% | A549/ATCC NSCLC 5.07% | COLO 205 colon -58.3%
inactive: NCI-H226 lung 17.6% | NCI-H322M lung 26.2% | NCI-H460 lung 19% | HOP-92 NSCLC 23.2% | 786-0 renal 33.3%

COc1cc(F)c(F)c(Nc2ccc(I)cc2F)c1NS(=O)(=O)C1(C[C@H](O)CO)CC1
inactive: NCI-H23 lung 13% | NCI-H226 lung 41.3% | NCI-H322M lung 14.2% | HOP-62 NSCLC 25.1% | NCI-H460 lung 27.8% | NCI-H522 lung 31.4% | A549/ATCC NSCLC 26.3% | 786-0 renal 54.5%
active: HOP-92 NSCLC -19.1% | COLO 205 colon -0.628%

CN1CCN(c2ccc(OC(F)(F)F)c(Nc3ncc4c(n3)-c3c(c(C(N)=O)nn3CCO)CC4)c2)CC1
inactive: NCI-H23 lung 26% | NCI-H226 lung 57.8% | NCI-H322M lung 58.1% | HOP-92 NSCLC 25.8% | 786-0 renal 17%
active: HOP-62 NSCLC 5.17% | NCI-H460 lung 5.8% | NCI-H522 lung -22% | A549/ATCC NSCLC 9.12% | COLO 205 colon -15.4%

CCCS(=O)(=O)Nc1ccc(F)c(C(=O)c2c[nH]c3ncc(-c4ccc(Cl)cc4)cc23)c1F
inactive: NCI-H23 lung 56% | NCI-H226 lung 57.2% | NCI-H322M lung 27.8% | HOP-62 NSCLC 34.8% | NCI-H460 lung 17.3% | HOP-92 NSCLC 28% | NCI-H522 lung 28.9% | A549/ATCC NSCLC 25.6% | 786-0 renal 19%
active: COLO 205 colon -4.91%

COc1cc(C2CC(c3ccc(Cl)cc3)=NN2c2ccc(Cl)cc2)cc(OC)c1OC (stereo not given)
inactive: NCI-H23 lung 97.4% | NCI-H226 lung 88.4% | NCI-H322M lung 91.1% | HOP-62 NSCLC 100% | NCI-H460 lung 97.1% | HOP-92 NSCLC 57.7% | NCI-H522 lung 88.9% | A549/ATCC NSCLC 93.9% | 786-0 renal 98.8% | COLO 205 colon 91.4%

COc1ccc2c(CCC(c3ccccc3)c3ccccc3)c3[n+](cc2c1OC)CCc1cc2c(cc1-3)OCO2
active: NCI-H23 lung 0.765% | HOP-62 NSCLC 9.37% | NCI-H460 lung -3.4% | HOP-92 NSCLC -9.89% | NCI-H522 lung -0.122% | COLO 205 colon -58.8%
inactive: NCI-H226 lung 24.7% | NCI-H322M lung 33.1% | A549/ATCC NSCLC 15.7% | 786-0 renal 14.8%

Cc1cc(N2CCCC2)nc(N(CCCNc2ccnc3cc(Cl)ccc23)Cc2ccc3c(c2)OCO3)n1
active: NCI-H322M lung 8.23% | HOP-62 NSCLC -17.4% | NCI-H460 lung 5.83% | HOP-92 NSCLC -36% | NCI-H522 lung -28.1% | 786-0 renal -88.8% | COLO 205 colon -73.8%
inactive: NCI-H23 lung 20.9% | NCI-H226 lung 50.4% | A549/ATCC NSCLC 13.2%

CC(C)=CCc1cc2c(cc1O)C1=C(C(=O)C3=C(NCCS3(=O)=O)C1=O)C(C=C(C)C)O2 (stereo not given)
inactive: NCI-H23 lung 25.7% | NCI-H226 lung 57.9% | NCI-H322M lung 11.4% | HOP-62 NSCLC 25.3% | NCI-H460 lung 17.7% | HOP-92 NSCLC 115% | A549/ATCC NSCLC 65.8% | 786-0 renal 58.7% | COLO 205 colon 29.4%
active: NCI-H522 lung -4.35%

CNc1ncc2cc(-c3cc(NC(=O)NCCC(C)(C)C)c(F)cc3C)c(C)nc2n1
inactive: NCI-H23 lung 12.8% | NCI-H226 lung 33.1% | NCI-H460 lung 21.3% | A549/ATCC NSCLC 12.2% | 786-0 renal 29.8%
active: NCI-H322M lung 4.99% | HOP-62 NSCLC 5.28% | HOP-92 NSCLC -44.3% | NCI-H522 lung -5.5% | COLO 205 colon -34.5%

CCS(=O)(=O)N1CCN(c2ccc(Nc3ncc(C(N)=O)c(NC4CC4)n3)cc2)CC1
inactive: NCI-H23 lung 75.9% | NCI-H226 lung 73.1% | NCI-H322M lung 79.4% | HOP-62 NSCLC 59.3% | NCI-H460 lung 60.3% | HOP-92 NSCLC 87.4% | NCI-H522 lung 59.2% | A549/ATCC NSCLC 62.2% | 786-0 renal 89%
active: COLO 205 colon 1.91%

CCOC(=O)C1=C(C)NC(=O)NC1c1cc(=O)oc2ccc(C)cc12 (stereo not given)
inactive: NCI-H23 lung 96.9% | NCI-H226 lung 93.4% | NCI-H322M lung 98.6% | HOP-62 NSCLC 105% | NCI-H460 lung 108% | HOP-92 NSCLC 95.6% | NCI-H522 lung 81.5% | A549/ATCC NSCLC 97.6% | 786-0 renal 102% | COLO 205 colon 105%

Cc1cc2c(-c3nc4ccccn4c3Nc3cccc4ccccc34)c(O)c(O)cc2c(O)c1-c1c(C)cc2c(-c3nc4ccccn4c3Nc3cccc4ccccc34)c(O)c(O)cc2c1O
inactive: NCI-H23 lung 12.4% | NCI-H226 lung 46.6% | NCI-H322M lung 59.4% | HOP-62 NSCLC 37.9% | NCI-H522 lung 32% | A549/ATCC NSCLC 16.1% | 786-0 renal 68% | COLO 205 colon 28%
active: NCI-H460 lung 3.9% | HOP-92 NSCLC 9.86%

CCCCCCCC12Cc3ccccc3C1=Nc1c(c3ccccc3n1C)C2=O (stereo not given)
inactive: NCI-H23 lung 84.8% | NCI-H226 lung 77.8% | NCI-H322M lung 88.4% | HOP-62 NSCLC 84% | NCI-H460 lung 92.7% | HOP-92 NSCLC 93.4% | NCI-H522 lung 48.1% | A549/ATCC NSCLC 75.5% | 786-0 renal 105% | COLO 205 colon 112%

COc1ccc(OC)c(NC2=C(SCCc3ccccc3)C(=O)c3ccccc3C2=O)c1
inactive: NCI-H23 lung 45.2% | NCI-H226 lung 78.8% | NCI-H322M lung 89.7% | HOP-62 NSCLC 97.8% | NCI-H460 lung 91.6% | HOP-92 NSCLC 77.8% | NCI-H522 lung 73% | A549/ATCC NSCLC 87.2% | 786-0 renal 100% | COLO 205 colon 95.6%
